A number with no mark means an inactive call. Inconclusive results are not listed. The source made the active and inactive calls. Calls follow the shape of the dose curve; as a rule, active = well fitted curve in the direction sought with a large enough effect; inconclusive = small, poorly fitted or top-dose-only effect, or another doubt; inactive = no such curve, though single readings can be large; an effect the other way counts as inactive or inconclusive.

We go through 23 compounds from PubChem BioAssay (NCATS).

Test [1] has as its target Glutathione peroxidase 1 (Homo sapiens) (UniProt P07203). In words: Primary qHTS Assay for Inhibitors of Recombinant Selenoprotein Glutathione Peroxidase 1 (GPX1) (AID 1845191). Also: nearly all actives have a fitted effect of over 65% in size. Also: potency is read from the fitted curve at half-maximal effect. As to activity, negative = inhibition: % is scaled to controls: 0 for no effect and ±100 for the full control effect. In a few lines:
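GR-coupled readout: NADPH consumption tracked by fluorescence, ex 340/em 450 nm, at t=0 and after 15 min at RT. Final mix 10 nM GPX1, 1 mM GSH, 0.5 mM CHP, 0.5 mM NADPH, 100 nM GR, 0.01% BSA, following 30 min enzyme–compound preincubation.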
Background: Quantitative high-throughput screening tests each substance at several concentrations.

Test [2] concerns the target Phospholipid hydroperoxide glutathione peroxidase GPX4 (Homo sapiens) (UniProt P36969). In words: Primary qHTS Assay for Inhibitors of Recombinant Selenoprotein Glutathione Peroxidase 4 (GPX4) (AID 1845192). Also: nearly all actives have a fitted effect of over 65% in size. As to activity change, negative = inhibition: series mostly up to about 50 µM; % is scaled to controls: 0 for no effect and ±100 for the full control effect. The procedure, abridged:
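Steps: GPX4 plus compound, 30 min RT; add GR/GSH/NADPH master mix; start with cumene hydroperoxide; read 340/450 nm fluorescence at 0 and 15 min. Finals were 200 nM GPX4, 1 mM GSH, 0.5 mM CHP, 0.5 mM NADPH, 100 nM GR.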

For test [3], the target named is Luciferin 4-monooxygenase (Photinus pyralis) (UniProt P08659). In words: Primary firefly luciferase (FLuc) qHTS assay for identification of artifact compounds. (AID 1845220). Also: nearly all actives have a fitted effect of over 60% in size.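 As to activity change, negative = inhibition: series mostly up to about 54 µM; plate controls were DMSO vehicle for no effect and no enzyme for full effect.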 The procedure, abridged:
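Titrated compounds were incubated 15 min at RT, protected from light, with luciferin and ATP at 10 uM; reaction started with 10 nM FLuc, luminescence imaged at 5 min, and concentration-response fitted by Hill equation.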

Test [4] in a line: Primary fluorescence-based thiol-reactive (MSTI) qHTS assay for identification of artifact compounds. (AID 1845221). Also: nearly all actives have a fitted effect of over 65% in size. Also: potency is read from the fitted curve at half-maximal effect.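 As to activity change, negative = thiol reactive: series mostly up to about 54 µM; thiol-reactive compounds lower the probe fluorescence signal.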 In a few lines: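 qHTS titration of compound; 4 uM MSTI, PBS pH 7.4, 2% DMSO; 1 h RT, dark; fluorescence 525/598 nm; normalized to Acetyl-MSTI and MSTI; 4-parameter Hill fit.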
The subject of test [5] is Nanoluciferase (engineered Oplophorus gracilirostris luciferase). In words: Primary Nanoluciferase (NLuc) qHTS assay for identification of artifact compounds. (AID 1845222).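 Also: NLuc secreted into diluted conditioned medium of S16 cells; series mostly up to about 54 µM; 0% = DMSO and -100% = no enzyme.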 In a few lines: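 qHTS format, against NLuc in S16 cell-conditioned medium. Nano-Glo substrate 1:100 was added after 15 min at room temperature. Luminescence was taken after a further 5 min.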

Sequence of Phospholipid hydroperoxide glutathione peroxidase GPX4 (Homo sapiens) (P36969 whole entry, looked up): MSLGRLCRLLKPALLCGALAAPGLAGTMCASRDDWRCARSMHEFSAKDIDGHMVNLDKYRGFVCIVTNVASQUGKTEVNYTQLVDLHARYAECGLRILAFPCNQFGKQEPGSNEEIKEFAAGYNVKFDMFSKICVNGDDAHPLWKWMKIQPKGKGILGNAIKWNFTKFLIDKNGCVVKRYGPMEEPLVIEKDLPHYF
Sequence of Glutathione peroxidase 1 (Homo sapiens) (P07203 whole entry, looked up): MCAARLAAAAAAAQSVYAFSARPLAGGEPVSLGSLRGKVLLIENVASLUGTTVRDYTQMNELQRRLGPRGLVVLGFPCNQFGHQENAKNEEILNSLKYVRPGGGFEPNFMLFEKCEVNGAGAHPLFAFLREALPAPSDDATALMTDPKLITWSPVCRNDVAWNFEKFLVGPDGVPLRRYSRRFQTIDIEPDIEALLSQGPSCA

Turning to `CN(C)CCOC(C)(c1ccccc1)c1ccc(Cl)cc1` (stereo not given), the Potency result in test [1], in test [2], in test [3], in test [4] and in test [5] was “inactive” throughout.

Turning to `CC(CCC1(O)OC2CC3C4CC=C5C[C@@H](O[C@@H]6O[C@H](CO)[C@@H](O[C@@H]7O[C@@H](C)[C@H](O)[C@@H](O)[C@H]7O)[C@H](O)[C@H]6O[C@@H]6O[C@@H](C)[C@H](O)[C@@H](O)[C@H]6O)CC[C@]5(C)C4CC[C@]3(C)[C@@]2(O)[C@@H]1C)CO[C@@H]1O[C@H](CO)[C@@H](O)[C@H](O)[C@H]1O` (stereo not given in full), the Potency entry in test [1] and in test [2] was “inactive” in each case. Moreover, the outcome in test [3] is “inactive [at 11.6 µM]”. In addition, the activity change, negative = thiol reactive in test [4] was 40.3% [at 11.5 µM]. For the same compound, the activity, negative = inhibition in test [5] is 0% [at 11.6 µM].

In the case of `CC(=O)O[C@H]1CC[C@]2(C)[C@H]3CC[C@]4(C)Oc5oc(C)cc(=O)c5C[C@H]4[C@]3(C)CC[C@H]2C1(C)C`, the Potency result in test [1], in test [2], in test [3], in test [4] and in test [5] was “inactive” in each case.

Turning to `CC[C@H]1CN(c2nc(N)c(C(N)=O)nc2Cl)CCN1C1CCN(Cc2ccc(Cl)cc2)CC1`, the Potency entry in test [1], in test [2], in test [3], in test [4] and in test [5] was “inactive” throughout.

As for `O=C(NCc1nc2ccccc2c(=O)n1-c1ccc(F)cc1)Nc1ccc(Cl)c(C(F)(F)F)c1`, the Potency entry in test [1], in test [2], in test [3], in test [4] and in test [5] was “inactive” each time.

In the case of `Cc1nc(N2CCN(C(=O)c3ccco3)CC2)c2c3c(sc2n1)CCCC3`, the Potency result in test [1], in test [2], in test [3], in test [4] and in test [5] was “inactive” in each case.

As for `Cc1nc(Nc2ccc(F)cc2)nc(N2CCc3ccccc3C2C)c1C` (stereo not given), the Potency entry in test [1], in test [2], in test [3], in test [4] and in test [5] was “inactive” throughout.

For the compound `COC(=O)c1cc(Br)cnc1N1CCC(NC2CCCCC2)C(O)C1` (stereo not given), the Potency entry in test [1], in test [2], in test [3], in test [4] and in test [5] was “inactive” each time.

With `CC1(C)CCCC2(C)C1C(=O)C=C(C(=O)O)C2(O)C(=O)O` (stereo not given), the Potency entry in test [1], in test [2], in test [3] and in test [5] was “inactive” each time. In addition, the Potency in test [4] is 9.47 µM (active).

With `CC(C)n1c(=O)c(C(=O)NC2CC3CCC(C2)N3C[C@@H](O)CN(C)S(C)(=O)=O)cc2ccccc21` (stereo not given in full), the Potency result in test [1], in test [2], in test [3], in test [4] and in test [5] was “inactive” each time.

Regarding `C[C@@H]1O[C@@H](O[C@H]2CC[C@@]3(C)C(CC[C@]4(C)C3CC=C3[C@@H]5CC(C)(C)CC[C@]5(C(=O)O[C@@H]5O[C@H](CO)[C@@H](O)[C@H](O)[C@H]5O)CC[C@]34C)[C@]2(C)CO)[C@H](O)[C@H](O[C@@H]2O[C@H](CO)[C@@H](O)[C@H](O)[C@H]2O)[C@H]1O` (stereo not given in full), the Potency entry in test [1] and in test [2] was “inactive” each time. Besides, the outcome in test [3] is “inactive [at 11.6 µM]”. Further, the activity change, negative = thiol reactive in test [4] is 278% [at 11.5 µM]. Also, in test [5], the activity, negative = inhibition is 2.95% [at 11.6 µM].

On to `O=c1[nH]c2ccccc2n1CCN1CCN(c2cccc(C(F)(F)F)c2)CC1`, for which the Potency result in test [1], in test [2], in test [3], in test [4] and in test [5] was “inactive” in each case.

Consider `CC1OC2OC(=O)C3(C)CC4C5(CO5)C5=CC(=O)OC(C)(C)C5=CC(=O)C4(C)C(C1=O)C23` (stereo not given), for which the Potency result in test [1], in test [2], in test [3] and in test [5] was “inactive” throughout. The Potency in test [4] was 1.03 µM (active).

As to `C/C=C(\C)C(=O)O[C@H]1C[C@](C)(O)[C@H]2CC=C(C)[C@H]2[C@@H]2OC(=O)[C@H](C)[C@H]21`, the Potency result in test [1], in test [2], in test [3], in test [4] and in test [5] was “inactive” each time.

Regarding `CC1OC(OC2C(O)COC(O[C@@H]3[C@@H](O)[C@@H](O)[C@H](OC4C(OC(=O)[C@]56CCC(C)(C)CC5C5=CCC7[C@@]8(C)C[C@H](O)[C@H](OC9OC(CO)C(O)C(O)C9O)[C@@](C)(CO)C8[C@H](O)C[C@@]7(C)[C@]5(C)CC6)OCC(O)C4O)O[C@H]3C)C2O)C(O)C(O)C1O` (stereo not given in full), the activity, negative = inhibition is -4.86% [at 9.52 µM] in test [1] and -5.56% [at 11.6 µM] in test [5]. Also, the activity change, negative = inhibition in test [2] was -9.45% [at 9.73 µM]; in test [3], -14.3% [at 11.6 µM]. The activity change, negative = thiol reactive in test [4] is 417% [at 11.5 µM].

Take `Cc1cc(-c2ncc(-c3cccnc3)cc2/C=C/c2ccccc2)cnc1-c1cccnc1`: in test [1], the Potency is 18 µM (active). The Potency entry in test [2], in test [3], in test [4] and in test [5] was “inactive” in each case.

For the compound `CN1CCN(Cc2ccc(NC(=O)Cc3ccc(Oc4cc(NC(=O)C5CC5)ncn4)cc3)cc2C(F)(F)F)CC1`, the Potency result in test [1], in test [2], in test [3], in test [4] and in test [5] was “inactive” each time.

Consider `CCC(CC)C(=O)OC12C(OC(=O)C(C)C)C(C)C3(O)C(C=C(CO)CC4(O)C(=O)C(C)=CC43)C1C2(C)C` (stereo not given), for which the Potency result in test [1], in test [2], in test [3], in test [4] and in test [5] was “inactive” throughout.

As to `CCC(=O)N1CCOc2c(cc(-c3ccc(OC)c(OC)c3)cc2OC[C@H]2CCCN(C)C2)C1`, the Potency result in test [1], in test [2], in test [3], in test [4] and in test [5] was “inactive” in each case.

For `O=C(NCc1ccc(OC(F)(F)F)cc1)C1c2c(F)cccc2C(=O)N1CCc1ccccn1` (stereo not given), the Potency entry in test [1], in test [2], in test [3], in test [4] and in test [5] was “inactive” throughout.

`OC(c1ccc(-c2ccc(CN3CCN(Cc4ccncc4)CC3)cc2)c(F)c1)(C(F)(F)F)C(F)(F)F`: the Potency entry in test [1], in test [2], in test [3], in test [4] and in test [5] was “inactive” in each case.

For the compound `CC(C)c1noc(C2CCN(c3ncnc(Nc4ccc(S(C)(=O)=O)cc4F)c3[N+](=O)[O-])CC2)n1`, the Potency result in test [1], in test [2], in test [3], in test [4] and in test [5] was “inactive” throughout.

As for `NC(=O)c1nc(Nc2ccccc2)sc1NC(=O)C1CCCCC1`, the Potency result in test [1], in test [2], in test [3] and in test [5] was “inactive” each time. Besides, the Potency in test [4] was 1.68 µM (active).
